From PubChem BioAssay AID687016 (The Scripps Research Institute Molecular Screening Center, 2013)
Out of some 370,000 compounds screened, about 2,800 (0.76%) were called active. This excerpt belongs to a sample that is enriched for actives. Unmarked numbers belong to inactive results. No stated cut-off is given here; in the data, active means inhibition above about 21%; inactive means the rest.

The compounds below were run against E3 ubiquitin-protein ligase UHRF1 (Homo sapiens) (UniProt Q96T88) (assay: UHRF1 methylated DNA binding inhibitors, primary screen, counter-screen for MBD2 inhibitor project, biochemical, TR-FRET, human UHRF1, single concentration (AID 687016;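 further: UHRF1 SRA domain binding a hemimethylated CpG hairpin DNA probe; 0% = median of test compound wells and 100% = reference inhibitor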)). Details: UHRF1 binding to methylated oligo, at 4.4 µM, active compounds read high.
E3 ubiquitin-protein ligase UHRF1 (Homo sapiens), sequence (Q96T88 whole entry, looked up, the tested form may be a part): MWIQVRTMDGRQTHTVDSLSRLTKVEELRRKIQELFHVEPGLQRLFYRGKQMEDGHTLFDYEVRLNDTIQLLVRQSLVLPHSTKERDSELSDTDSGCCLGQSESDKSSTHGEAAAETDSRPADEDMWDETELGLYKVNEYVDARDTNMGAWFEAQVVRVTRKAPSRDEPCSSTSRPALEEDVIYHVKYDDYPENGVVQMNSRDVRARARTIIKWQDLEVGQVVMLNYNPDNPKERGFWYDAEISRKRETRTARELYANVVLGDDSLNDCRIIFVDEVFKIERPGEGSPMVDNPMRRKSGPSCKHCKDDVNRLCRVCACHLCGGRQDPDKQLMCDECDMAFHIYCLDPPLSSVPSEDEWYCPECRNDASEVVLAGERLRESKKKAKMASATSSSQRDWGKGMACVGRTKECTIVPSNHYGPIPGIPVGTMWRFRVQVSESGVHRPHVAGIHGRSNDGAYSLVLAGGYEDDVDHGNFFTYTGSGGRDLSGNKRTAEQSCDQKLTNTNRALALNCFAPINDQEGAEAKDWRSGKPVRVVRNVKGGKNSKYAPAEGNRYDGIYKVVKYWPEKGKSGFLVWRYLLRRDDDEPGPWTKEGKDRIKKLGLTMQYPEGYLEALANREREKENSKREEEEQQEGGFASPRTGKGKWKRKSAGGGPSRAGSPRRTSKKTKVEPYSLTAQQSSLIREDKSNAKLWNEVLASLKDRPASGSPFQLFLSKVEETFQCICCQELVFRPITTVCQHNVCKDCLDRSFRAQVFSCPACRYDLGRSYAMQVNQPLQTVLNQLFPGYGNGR

Structure (SMILES)	inhibition
CCOC(=O)[C@@]12CN(C(=O)OC(C)(C)C)CC=C1N(Cc1ccc(OC)cc1)C(=O)[C@H]2CC(=O)NCc1ccc(OC)c(OC)c1	-2.61%
CCCC[C@H]1C2CC(OC(=O)NCc3ccccc3)C(C2)[C@H]2CCCCN21 (stereo partly drawn)	2.4%
COc1ccc(CCn2c(=N)c(C(=O)NCC3CCCO3)cc3c(=O)n4cccc(C)c4nc32)cc1OC (stereo not drawn)	24.6% (active)
CCCNC(=O)Nc1ccc2c(c1)C(=O)N(C)[C@H]1CC[C@H](CC(=O)NCC3CCCCC3)O[C@@H]1CO2	10.6%
COC(=O)[C@@]12CCCCC=C1N(CCc1ccc(Cl)cc1)C(=O)[C@H]2CC(=O)NCc1ccc(OC)c(OC)c1	0.86%
Cc1noc(C)c1NC(=O)Nc1ccc2c(c1)C(=O)N([C@H](C)CO)C[C@H](C)[C@@H](CN(C)C(=O)Nc1ccc(C(F)(F)F)cc1)O2	-2.17%
Cc1nn2c3ccccc3nc2n(C)c1=O	64.7% (active)
S=C(NCc1ccc(Cl)cc1)NC12CC3CC(CC(C3)C1)C2	-0.38%
CCC(=O)OCCCN1C(=O)CCC12CCC(c1ccccc1)CC2 (stereo not drawn)	-3.69%
CCOc1ccc(Oc2c(Cl)cnn(-c3ccc(C)cc3)c2=O)cc1	0.41%
Cc1ccc(C(=O)Cn2cccn2)cc1	5.04%
COc1ccc(NC(=O)CSc2nnc(Cc3ccccc3)c(=O)n2N)cc1	-3.2%
C=CCc1cccc2cc(C(=O)N3CCN(C(=O)OCC)CC3)c(=O)oc12	-2.84%
CC(=O)Oc1ccc2c(=O)oc(-c3ccc([N+](=O)[O-])cc3)nc2c1	20.8% (active)
O=C(Nc1nc(-c2ccco2)c(-c2ccco2)s1)c1ccco1	51.4% (active)
Fc1ccc2nc(COCc3nc4ccc(F)cc4[nH]3)[nH]c2c1	0.71%
COc1ccc(-n2c(COc3ccccc3)nnc2SCC(=O)Nc2ccc3c(c2)OCO3)cc1	0.77%
O=C(CCS(=O)(=O)c1ccc(Br)cc1)NCCc1ccc(Cl)cc1	0.15%
Cc1ccc(S(=O)(=O)N2CCN(C(=O)CCC(=O)NC3CCCc4ccccc43)CC2)cc1 (stereo not drawn)	-0.03%
O=C1C(=O)N(Cc2ccc(-c3ccsc3)cc2)c2ccc(OC(F)(F)F)cc21	1.64%
CC(=O)Nc1nc2ncccn2c1-c1ccc(C(F)(F)F)cc1	-2.41%
O=C(CSc1nnc(COc2ccccc2)n1Cc1ccco1)c1ccc2ccccc2c1	-1.9%

Structure (SMILES)	inhibition
C=CCn1c(=S)[nH]c2scc(-c3ccco3)c2c1=O	42% (active)
COc1cccc2c1C(=O)c1c(O)c3c(c(O)c1C2=O)CC(O)(C(C)=NNC(=O)c1ccc(Cl)c(Cl)c1)CC3OC1CC(N)C(O)C(C)O1 (stereo not drawn)	96% (active)
Cc1cc(C)c2nc(-c3ccco3)cc(C(=O)O)c2c1	73.6% (active)
C=CCOc1ccc(/C=C/C(=O)OC(C)C(=O)Nc2ccc(NC(C)=O)cc2)cc1 (stereo not drawn)	0.2%
Cc1cc(=O)[nH]c(SCC(=O)Nc2ccc(Cl)cc2C)n1	-2.56%
CC(C)(C)OC(=O)NCc1cc(F)ccc1/C=C/S(=O)(=O)NCCc1ccccc1	0.11%
O=C(Nc1ccc(Cl)cc1)OCc1cc(-c2ccccc2)on1	2.42%
CCCOc1ccc(Oc2c(Cl)cnn(Cc3cccc4ccccc34)c2=O)cc1	2.95%
O=C(NCCCNC(=O)c1ccccc1Cl)c1cnccn1	4.5%
COc1cccc(C2=CC(=O)C[C@H](c3ccc(F)cc3)C2)c1OC	-0.67%
Cc1ccc(NC(=O)C2CCCN(S(=O)(=O)c3c(C)noc3C)C2)c(C)c1 (stereo not drawn)	-1.46%
CCC(c1ccc(NC(=O)OC(C)(C)C)cc1)c1cc(OC)cc(OC)c1 (stereo not drawn)	-0.84%
Cc1ccc(-n2c(SCC(=O)Nc3cccc4ccccc34)nnc2-c2ccccn2)cc1	0.12%
N#Cc1ccc(-c2ccc(Cl)cc2)nc1Oc1ccc(F)cc1	-1.28%
CCCC1(C(=O)OC)NC(c2ccco2)C2C(=O)N(C)C(=O)C21 (stereo not drawn)	26.9% (active)
Cc1noc(C)c1S(=O)(=O)N1CCCC(C(=O)Nc2nccs2)C1 (stereo not drawn)	-1.61%
COC(=O)[C@H](C(C)C)N(CCc1cn(Cc2ccccc2)nn1)S(=O)(=O)c1ccc(F)cc1Br	-0.16%
CCOc1ccc(NC(=O)c2ccc(NC(=O)CN3C(=O)C(=O)N(CC(C)C)C3=O)cc2)cc1	3.55%
Cc1ccc(C(=O)O)cc1-c1ccc(/C=C2\SC(=O)N(CC(=O)Nc3ccc4c(c3)OCO4)C2=O)o1	12.9%
O=C(Nc1ccccc1C(=O)N1CCCCC1)c1ccco1	3.17%
COC(=O)Cc1ccc(OCC(=O)NC2CCCC2)cc1	0.36%
COC(=O)c1ccc2nc(-c3ccc(OC)c(OC)c3)c(Cc3ccccc3)n2c1	14.6%

Structure (SMILES)	inhibition
COC(=O)C1CN(CCc2ccccc2)CCS(=O)(=O)N1Cc1ccc(F)cc1 (stereo not drawn)	2.78%
CC(=O)c1ccccc1NC(=O)COC(=O)C1COc2ccccc2O1 (stereo not drawn)	6.15%
Cc1ccc(-n2c(COc3ccccc3)nnc2SCC(=O)Nc2ccc3c(c2)OCCO3)cc1	1.6%
O=C1CC(c2ccc3c(c2)OCO3)N=C2N(CC3CC3)C/C(=C/c3ccccc3)N12 (stereo not drawn)	-0.7%
CCN(CCO)C(=S)Nc1cc(C(=O)OC)ccc1C(=O)OC	2.08%
Clc1ccc(-n2c(COc3ccccc3)nnc2SCc2nc3ccccc3[nH]2)cc1	-1.31%
COc1ccc2c(c1)c(=Cc1ccc(N(C)C)cc1)c1cc(-c3ccccc3)[n+](C)n12	57.8% (active)
CCc1ccc(NC(=O)C(C)OC(=O)/C=C/c2cccc([N+](=O)[O-])c2)cc1 (stereo not drawn)	21.5% (active)
CCOC(=O)[C@]12CCCC3=C1N(CCC3)C(=O)[C@@H](CC(=O)N1CCSCC1)C2	-0.01%
COc1ccc(CN(CCN2CCOCC2)C(=O)c2ccc(C)cc2)cc1OC	-0.61%
CCOC(=O)N1CCN(C(=O)C[C@H]2C[C@@]3(C(=O)OC)C(=C[C@H](C(C)(C)C)O[C@@H]3C)N(Cc3ccc(Cl)cc3Cl)C2=O)CC1	0.78%
COc1ccc(CCNc2nc(-c3cccc(NC(C)=O)c3)cs2)cc1OC	63% (active)
COc1ccccc1CCNC(=O)C1CCN(c2nc(C)cc(C)n2)CC1	2.65%
C=CCN1C(=O)[C@@H](CC(=O)NCCCOCCCC)[C@]2(C(=O)OCC)CCCCC/C=C/12	-0.5%
COc1ccc(C(=O)OCCN(C)C2CN(Cc3cn(Cc4cccc(C)c4)nn3)S(=O)(=O)C2)cc1OC (stereo not drawn)	13.8%
O=C(COC(=O)c1cc([N+](=O)[O-])ccc1NCc1ccccc1)NC1CCCCC1	-2.56%
C=C(C)C#CC(Cc1ccccc1)N(CC1CC1)/C(N)=N/C(=O)OCc1ccccc1 (stereo not drawn)	-3.18%
COC[C@@H]1CCCN1c1ccc2c(c1)O[C@H](C)CCN(C1CC1)S2(=O)=O	-3.33%
COc1ccc(NC(=O)CSc2nc3ccccc3c(=O)n2C)cc1	40.1% (active)
Cc1c(NC(=S)Nc2ccccc2)c(=O)n(-c2ccccc2)n1C	-4.22%
C[C@H]1CN([C@@H](C)CO)S(=O)(=O)c2ccc(Br)cc2O[C@H]1CN(C)C(=O)c1cnccn1	-0.94%
Cc1ccc(S(=O)(=O)n2cnc3ccccc32)c(C)c1	8.08%

Structure (SMILES)	inhibition
Cc1cc2c(c(=O)n1Cc1ccco1)C(c1ccccc1)C(C#N)=C(N)O2 (stereo not drawn)	32.8% (active)
COC(=O)C1CN(Cc2cn(Cc3ccc(F)cc3)nn2)CCS(=O)(=O)N1Cc1ccc(Cl)cc1 (stereo not drawn)	2.82%
O=C(Nc1cc(Cl)cc(Cl)c1)OCCN1CCCC12CCC(c1ccccc1)CC2 (stereo not drawn)	-2.5%
CCOC(=O)C1=C(C)NC2=C(C(=O)CC(C)(C)C2)C1c1ccc2c(c1)OCO2 (stereo not drawn)	3.68%
C#CCNC(=O)C[C@H]1C[C@@]2(C(=O)OC)C(=C[C@H](C(C)C)O[C@@H]2C2CC2)N(Cc2ccco2)C1=O	1.95%
CCCCN1CCN(C(=O)c2ccc3c(c2)NC(=O)C(C)(C)O3)CC1	0.61%
Oc1ccc(/C=C/c2c(F)cccc2F)c2cccnc12	-8.09%
O=C(Cn1ncc2c3ccccc3n(Cc3ccccc3)c2c1=O)NCc1ccccn1	0.71%
COc1ccc(C(=O)CSc2nnc(-c3cnccn3)n2-c2ccc(C)cc2)cc1	0.05%
O=C(CN1CCCCC1)Nc1ccccc1C(=O)NC1CC1	3.15%
Cc1ccc(S(=O)(=O)NCCC(=O)NNC(=O)C2COc3ccccc3O2)cc1 (stereo not drawn)	-3.3%
CN(C)[C@@H]1C(=O)C(C(N)=O)=C(O)[C@@]2(O)C(=O)C3=C(O)c4c(O)ccc(Cl)c4[C@@H](O)[C@H]3C[C@@H]12	35.1% (active)
CCCC(C(=O)OCCN(CC)CC)(c1ccccc1)c1ccccc1	0%
O=S1(=O)c2ccc(Br)cc2OC[C@@H](Cc2ccccc2)N1Cc1cn(Cc2ccco2)nn1	-5.15%
CC(C)(C)c1ccc(C(=O)Nc2cc(Cl)c(Br)cc2C(=O)O)cc1	3.66%
O=C(CSc1nnc(COc2ccccc2)n1-c1ccc(Cl)cc1)Nc1ccc2c(c1)OCO2	1.16%
CC(=O)OC12CCCN(C1)/C(=C/c1ccncc1)C2 (stereo not drawn)	3.27%
Cc1cc(C(F)(F)F)c(C#N)c(SCC(=O)NC2CC2)n1	25.8% (active)
O=C(CCl)NC1CCCCN(Cc2cccc(C(F)(F)F)c2)C1=O (stereo not drawn)	0.33%
CCOc1cc(N2CCOCC2)c(OCC)cc1NC(=O)c1cc(C)nc2ccccc12	23.5% (active)
COc1ccc2c(C(C)c3ccc(N)cc3)cn(C)c2c1 (stereo not drawn)	3.85%
COc1cccc(CNC(=O)CNS(=O)(=O)c2ccc3nc(C)sc3c2)c1OC	-1.45%
